The structures appear in SMILES notation. In all, about 2,100 compounds went through this assay and about 590 (28%) were called active. Inconclusive results (about 42%) are left out. The list shows a part of the results. A number with no mark means an inactive call. Calls come from the whole dose curve; as a rule, active = well fitted inhibition curve with a large enough effect; inconclusive = small, poorly fitted or top-dose-only effect; inactive = flat fitted curve, though single readings scatter.

This passage reports Potency and max response results from PubChem BioAssay AID651814 (National Center for Advancing Translational Sciences (NCATS), 2012).
Potency is the fitted concentration of half-maximal effect.

DNA dC->dU-editing enzyme APOBEC-3F (Homo sapiens), sequence (Q8IUX4 whole entry, looked up): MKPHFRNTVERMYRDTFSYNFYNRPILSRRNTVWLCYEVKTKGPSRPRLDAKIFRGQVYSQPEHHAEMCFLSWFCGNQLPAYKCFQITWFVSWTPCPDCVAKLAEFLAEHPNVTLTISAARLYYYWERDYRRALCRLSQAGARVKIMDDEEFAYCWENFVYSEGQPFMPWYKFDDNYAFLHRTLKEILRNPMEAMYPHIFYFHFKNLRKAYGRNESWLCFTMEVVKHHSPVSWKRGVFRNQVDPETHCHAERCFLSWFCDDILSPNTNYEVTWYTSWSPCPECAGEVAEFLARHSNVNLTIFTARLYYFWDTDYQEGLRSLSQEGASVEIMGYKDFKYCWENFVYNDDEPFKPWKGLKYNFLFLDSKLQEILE

This experiment deals with DNA dC->dU-editing enzyme APOBEC-3F (Homo sapiens) (UniProt Q8IUX4). Nature of the experiment: qHTS for inhibitors of Vif-A3F interactions: Cherry picks.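 For max response: % of control where 0% means no effect; active compounds raise eYFP fluorescence by blocking Vif-driven A3F loss.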 Note: nearly all actives have a fitted effect of over 70% in size. The conditions noted are these: HeLa A3F-eYFP + Vif (tagged APOBEC3F with the HIV-1 protein that degrades it), eYFP fluorescence, 24 h. From the text:
The recent discovery and characterization of host restriction factors, which provide a potent defense to invading retroviruses, has provided new targets for antiviral drug development. APOBEC3G (A3G) and APOBEC3F (A3F) are potent cytidine deaminases that block HIV-1 replication; HIV-1 expresses the Vif protein, which counteracts A3G and A3F by binding to them and inducing their proteasomal degradation. The Vif-A3G and Vif-A3F interactions provide two potential targets for development of small molecules which can interfere with the ability of Vif to degrade A3G or A3F. […] To identify inhibitors that can interfere with Vif mediated degradation of A3G and A3F, we have developed Hela cell lines that stably express A3G or A3F tagged with eYFP at the C-terminal end (A3G-eYFP or A3F-eYFP, respectively) and Vif. In the absence of an inhibitor, Vif induces degradation of A3G-eYFP and A3F-eYFP, and the cells are not fluorescent. In the presence of an inhibitor, it is expected that Vif will be unable to degrade A3G-eYFP and/or A3F-eYFP, resulting in an increase in yellow fluorescence. In this assay, Vif A3F was screened against the cherry picks ordered from the MLSMR. NIH Chemical Genomics Center [NCGC] NIH Molecular Libraries Probe Centers Network [MLPCN] MLPCN Grant: MH093245 Assay Submitter (PI): Vinay Pathak, National Cancer Institute
A3F-Vif cells were harvested from T225 flask and resuspended in phenol free OPTI-MEM medium with 5% FBS. Then 5 uL of 140,000 cells/mL resuspended cells was dispensed into each well of low base Aurora COC 1,536-well plates (black walled, clear bottom) using a Multidrop Combi dispenser. After overnight culture at 37 deg C with 5% CO2, a total of 23 nL of compounds at 5 selected concentrations from the NPC or positive control (2 mM stock of MG132) in DMSO was transferred to each well of the assay plate using a pintool (Kalypsys, San Diego, CA), and the plates were further incubated at 37 deg C with 5% CO2 for 24 hours. After that, the plates were measured on Acumen Explorer (TTP Lab Tech). The fluorescence was detected by 488 nm/Ex and […].
For orientation: Quantitative high-throughput screening tests each substance at several concentrations.
Regarding `CCN(CC)c1ccc(C=C2C(=O)N(C)C(=S)N(C)C2=O)o1`, the Potency was 3.96 µM (active).
Still for that read-out and setting: then `CN1C(=O)C(=Cc2ccc(N3CCCCC3)o2)C(=O)N(C)C1=S`, with 5.17 µM (active); and `CC1=CC(=Cc2sc3ccccc3[n+]2C)C=C(C)O1`, with 5.17 µM (active).
Regarding `O=C1NC(=O)N(Cc2ccc(F)cc2)C(=O)/C1=C\C=C\c1ccco1`, the max response was -29.5%.
Take `Cc1cc(/C=C2\C(=O)NC(=O)N(c3ccc(Br)cc3)C2=O)c(C)n1C`: the max response was -6.73%.
For the compound `CCC(C)N1C(=O)/C(=C\c2ccc(N3CCCCCC3)cc2)C(=O)NC1=S` (stereo not drawn), the max response was -14.3%.
Take `CCN(CC)c1ccc(/C=C2\C(=O)NC(=S)N(C)C2=O)o1`: the Potency was 14 µM (active).
The same measure, in the same setting: under `O=C1NC(=S)SC1=Cc1ccc(N(CCCl)CCCl)cc1` stands 14 µM (active).
As for `CN1/C(=C\C=C2C(=O)NC(=O)NC2=O)C(C)(C)c2ccccc21`, the max response was -9.38%.
`O=Cc1c(C(=O)O)n(Cc2ccc(Cl)cc2)c2ccccc12`: the Potency was 20.6 µM (active).
Turning to `CCN(CC)c1ccc(N=Cc2c(O)n(CCC3=CCCCC3)c(=O)[nH]c2=O)cc1`, the Potency was 3.66 µM (active).
For the compound `COc1cc(C2C(C#N)=C(N)Oc3cc(O)ccc32)cc(OC)c1OC` (stereo not drawn), the Potency was 1.98 µM (active).
The same measure, in the same setting: then `CN1C(=O)C(=Cc2ccc(N3CCOCC3)o2)C(=O)N(C)C1=S`, with 23.1 µM (active); and `Cc1nn(Cc2ccccc2)c(C)c1C(=O)OCC(=O)Nc1ccccc1SCC#N`, with 14 µM (active).
Take `COC(=O)C1=C(C)N(Cc2ccco2)C(=O)/C1=C\c1ccc(N(C)C)cc1`: the Potency is 13 µM (active).
For the compound `CC(C)c1ccc(N2C(=O)NC(=O)/C(=C\C=C\c3ccco3)C2=O)cc1`, the Potency was 17.7 µM (active).
Regarding `CCS(=O)(=O)N1N=C(c2cccc(NS(C)(=O)=O)c2)CC1c1ccccc1` (stereo not drawn), the Potency was 23.1 µM (active).
For the compound `CCCCNC(=O)/C(C#N)=c1\s/c(=C\c2ccccc2OC(F)F)c(=O)n1CCCOC`, the Potency is 16.4 µM (active).
Take `CN1C(=O)C(=Cc2ccc(N3CCOCC3)o2)C(=O)N(C)C1=O`: the Potency was 18.4 µM (active).
As for `Cc1ccc(N2C(=O)NC(=O)/C(=C\C=C\c3ccco3)C2=O)cc1C`, the max response is -16.6%.
With `CC/C(=N\NC(=O)c1ccccc1O)c1c(O)n(Cc2ccccc2)c(=O)[nH]c1=O`, the max response is -28.7%.
As to `Cc1ccccc1-n1c(/C=C/c2ccc(N(C)C)cc2)nc2ccccc2c1=O`, the Potency is 3.26 µM (active).
Turning to `CCCCn1c(O)c(C(=O)/C=C/c2c[nH]c3ccccc23)c(=O)[nH]c1=O`, the Potency was 12.5 µM (active).
With `Cc1ccc(/C=C2/C(=O)NC(=O)N(CCc3ccc(F)cc3)C2=O)s1`, the max response is -13.3%.
Consider `Nc1ccc2c3c(cccc13)-c1ccccc1-2`, for which the Potency is 4.11 µM (active).
With `O=C1NC(=O)N(c2ccc3c(c2)OCO3)C(=O)/C1=C\c1ccc(N2CCCCC2)o1`, the Potency was 18.4 µM (active).
For `CC(C)CCCn1c(O)c(/C=C2/C=CC=N2)c(=O)[nH]c1=O`, the Potency is 18.4 µM (active).
For `COc1ccccc1-n1c(/C=C/c2ccc(O)cc2)nc2ccccc2c1=O`, the max response was -0.327%.
Regarding `O=C(Cc1ccccc1)c1ccccn1`, the Potency is 17.7 µM (active).
As to `ClCCN(CCCl)c1ccc(C=Cc2ccncn2)cc1`, the max response was -17%.
As for `CN(C)c1ccc(/C=C/C=C2/C(=O)NC(=O)N(c3ccccc3)C2=O)cc1`, the Potency was 16.4 µM (active).
In the case of `CCCCCn1c(NC(=O)c2ccco2)c(C(=O)OCC)c2nc3ccccc3nc21`, the Potency was 15.8 µM (active).
Take `O=C1NC(=O)N(c2ccc3c(c2)OCO3)C(=O)/C1=C/c1ccc(N2CCCCC2)o1`: the Potency is 23.1 µM (active).
`CN1C(=O)/C(=C/c2ccc(N3CCCCCC3)o2)C(=O)NC1=S`: the Potency was 12.5 µM (active).
On the same count and under the same terms, under `Cc1cccc(-n2c(/C=C/c3c(C)[nH]c4ccccc34)nc3ccccc3c2=O)c1` stands 20.6 µM (active).
On the same count and under the same terms, under `Cc1cc(N2CCCC2)ccc1C=C(C#N)C#N` stands 7.31 µM (active).
Same read-out and setting: then `O=c1[nH]c(=O)n(Cc2ccccc2Cl)c(O)c1/C=C1/C=CC=N1`, with 9.2 µM (active); and `CN1CCN(c2ccc(/C=C3\C(=O)NC(=S)N(c4cccc(Br)c4)C3=O)o2)CC1`, with 18.4 µM (active).
For the compound `CN1C(=O)/C(=C\c2ccc(N3CCCCC3)o2)C(=O)NC1=S`, the Potency was 14 µM (active).
Consider `Cc1ccc(CNC(=O)c2ccccc2NC(=O)c2nsc3ccccc23)cc1`, for which the Potency was 20.6 µM (active).
The same measure, in the same setting: under `O=c1c2ccccc2nc(/C=C/c2ccc([N+](=O)[O-])o2)n1-c1ccc(O)cc1` stands 12.5 µM (active).
Turning to `O=c1[nH]c(CN2CC=C(c3ccccc3)CC2)nc2scc(-c3ccccc3)c12`, the Potency is 18.4 µM (active).
For `CCN(CC)c1ccc(N=Cc2c(O)n(Cc3ccccc3)c(=O)[nH]c2=O)cc1`, the Potency was 3.26 µM (active).
`O=C1NC(=O)N(Cc2ccc(F)cc2)C(=O)/C1=C\c1ccoc1`: the max response is -24.2%.
Consider `CC(=O)OC1C2(CC3N4C(=O)C5(CO)SSC4(CC31O)C(=O)N5C)OC(C)C(C)(C)C2=O` (stereo not drawn), for which the Potency was 6.27 µM (active).
As for `O=c1nc(/C=C/c2ccc(Cl)cc2Cl)cc(C(F)(F)F)[nH]1`, the max response is -25.1%.
Consider `COCCNC(=O)c1c(NC(=O)c2ccc(Br)o2)n(Cc2ccccc2)c2nc3ccccc3nc12`, for which the max response is -6.71%.
Same read-out and setting: then `Cc1cccc(CN2CCCC(C(=O)c3cccc(OC(C)C)c3)C2)n1` (stereo not drawn), with 3.61%.
